According to PubChem BioAssay (NCI):
The panel holds about 79,000 compounds, 15% with a hit somewhere; the sample as a whole holds those more often. Unmarked numbers belong to inactive results. Calls of active or inactive are those of the source. Cut-off read from the data, not from the text of the source: active = growth inhibition above about 70%; inactive = the rest.

Tests used:
[1] = NCI Yeast Anticancer Drug Screen. Data for the rad50 strain (AID 155);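 note: 0% = growth of vehicle-only cultures of the same strain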; details: S. cerevisiae rad50 strain growth inhibition, hits give high values
Outline: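 Vehicle-treated cultures provide the reference for the growth inhibition reported for compound-exposed, repair-deficient yeast.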

[2] = NCI Yeast Anticancer Drug Screen. Data for the mec2-1 strain (AID 157); details: S. cerevisiae mec2-1 strain, hits give high values
Outline: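 mec2-1 yeast strain, carrying an alteration in DNA damage repair or cell cycle control, was exposed to compounds; growth inhibition was measured relative to vehicle-treated controls.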

[3] = NCI Yeast Anticancer Drug Screen. Data for the sgs1 mgt1 strain (AID 161);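 note: 0% = growth of cultures given vehicle only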; details: S. cerevisiae sgs1 mgt1 strain, hits give high values
Outline: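 Compounds are added to genetically altered yeast, and growth is compared with cultures given vehicle alone to give percent inhibition.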

[4] = NCI Yeast Anticancer Drug Screen. Data for the cln2 rad14 strain (AID 165);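 note: 0% = growth equal to vehicle treated cultures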; details: S. cerevisiae cln2 rad14 strain, hits give high values
Outline: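 Yeast carrying cln2 and rad14 alterations (cell cycle control and DNA damage repair) were exposed to compounds. Growth inhibition was measured against vehicle-treated controls.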

[5] = NCI Yeast Anticancer Drug Screen. Data for the bub3 strain (AID 167); details: S. cerevisiae bub3 mutant strain, hits give high values
Outline: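 Mutant yeast screening strain plus compound; vehicle-treated cultures serve as the 0% inhibition reference.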

[6] = NCI Yeast Anticancer Drug Screen. Data for the mlh1 rad18 strain (AID 175); details: S. cerevisiae mlh1 rad18 strain growth inhibition, hits give high values
Outline: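 Growth inhibition of the yeast strain was measured after compound exposure and expressed relative to vehicle-treated controls. The strain carries defined defects in DNA damage repair.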

[7] = at 5.0 µM (retest, dose inferred, filed as 0.5)
[8] = at 50.0 µM (retest, dose inferred, filed as 5.0)

| Structure (SMILES) | growth inhibition [1, 7] | growth inhibition [1, 8] | growth inhibition ([1]; at 50.0 µM) | growth inhibition [2, 7] | growth inhibition [2, 8] | growth inhibition ([2]; at 50.0 µM) | growth inhibition [3, 7] | growth inhibition [3, 8] | growth inhibition ([3]; at 50.0 µM) | growth inhibition [4, 7] | growth inhibition [4, 8] | growth inhibition ([4]; at 50.0 µM) | growth inhibition [5, 7] | growth inhibition [5, 8] | growth inhibition ([5]; at 50.0 µM) | growth inhibition [6, 7] | growth inhibition [6, 8] | growth inhibition ([6]; at 50.0 µM) |
| --- | --- | --- | --- | --- | --- | --- | --- | --- | --- | --- | --- | --- | --- | --- | --- | --- | --- | --- |
| O=C(CCC(NC(=O)OCc1ccccc1)C(=O)OCc1ccccc1)NC(CSCc1ccccc1)C(=O)NCC(=O)Oc1c(Cl)c(Cl)c(Cl)c(Cl)c1Cl (centres undefined) | 8% | 51% | 31% | 9% | 32% | 28.8% | 7% | 35% | 64.2% | -7% | 48% | 45% | 3% | 59% | 18.8% | 8% | 54% | 60.7% |
| OCCOc1ccc2ccccc2c1-c1c(OCCOc2ccc3ccccc3c2-c2c(OCCO)ccc3ccccc23)ccc2ccccc12 | 0% | 22% | 36.1% | -3% | 13% | 21.5% | 1% | 29% | 36.9% | 6% | 33% | 11.7% | -2% | 14% | 24.6% | 3% | 27% | 26.4% |
| CC(=O)N1C(c2[nH]c3ccccc3c2-c2ccccc2)CCN1c1ccccc1 (centres undefined) | -12% | 74% (active) | 64.1% | -2% | 51% | 54.7% | 14% | 87% (active) | 83.2% (active) | 7% | 73% (active) | 69.9% | -5% | 87% (active) | 63.2% | -9% | 83% (active) | 71% (active) |
| Cc1cc(C)nc(NS(=O)(=O)c2ccc(NC(=O)c3cccnc3Nc3cccc(Cl)c3)cc2)n1 | -2% | 33% | 45.9% | -9% | 34% | 13.1% | 6% | 51% | 54.9% | -10% | 35% | 22.1% | -6% | 41% | 25.5% | -1% | 53% | 81.5% (active) |
| CCCCCOC(=O)C1C(=O)CC(c2ccccc2)C1c1ccccc1 (centres undefined) | 1% | 79% (active) | 92.2% (active) | -1% | 63% | 16.6% | -4% | 67% | 56.1% | 0% | 76% (active) | 63.9% | -5% | 72% (active) | 45.5% | 0% | 85% (active) | 68.6% |
| Nc1cc(S(=O)(=O)O)cc2cc(S(=O)(=O)O)c(N=Nc3ccccc3)c(O)c12 | 0% | -1% | 99.3% (active) | -2% | 5% | 99.2% (active) | 0% | 0% | 99.3% (active) | 12% | 3% | 96.5% (active) | -36% | 10% | 99% (active) | 0% | 1% | 98.7% (active) |
| COC(=O)C1(c2ccc(N(C)C)cc2OC)CCCN(C(=O)Oc2ccccc2[N+](=O)[O-])CCc2c1[nH]c1ccccc21 (centres undefined) | 69% | 71% (active) | 74.9% (active) | 83% (active) | 80% (active) | 66.8% | 52% | 55% | 72.8% (active) | 39% | 52% | 50.5% | 53% | 85% (active) | 42% | 83% (active) | 88% (active) | 75.2% (active) |
| COc1ccc(CCC2(C)OCCC(C)O2)cc1 (centres undefined) | 12% | 92% (active) | -13.5% | 13% | 96% (active) | -6.35% | 16% | 91% (active) | -4.35% | 10% | 95% (active) | 28.6% | -3% | 76% (active) | -16.1% | 19% | 94% (active) | -26.8% |
| N#CC1(C#N)C2C=CC(c3coc4cccc2c34)C1(C#N)C#N (centres undefined) | 29% | 37% | 35.6% | 17% | 27% | 35.9% | 32% | 37% | 75% (active) | 19% | 27% | 19.2% | 22% | 47% | 58.2% | 26% | 47% | 57.9% |
| CCC[CH2][Sn]([CH2]CCC)([O]C(=O)C1CCC(=O)N1)[O]C(=O)C1CCC(=O)N1 (centres undefined) | 93% (active) | 93% (active) | 90.3% (active) | 94% (active) | 94% (active) | 90.7% (active) | 91% (active) | 91% (active) | 90% (active) | 96% (active) | 96% (active) | 91% (active) | 94% (active) | 94% (active) | 90.9% (active) | 95% (active) | 95% (active) | 88.7% (active) |
| CC(=O)O[C@H]1CC[C@]2(C)C34OC3C[C@]3(C)[C@@H](C(C)=O)CC[C@H]3[C@]43C=C[C@@]2(C1)C1C(=O)OC(=O)C13 (some centres undefined) | 10% | 60% | 88.2% (active) | 6% | 45% | 89.9% (active) | 5% | 48% | 75.9% (active) | 0% | 34% | 84.2% (active) | 2% | 42% | 92.4% (active) | -2% | 85% (active) | 93.2% (active) |
| Cc1ccc(S(=O)/C=C/S(=O)(=O)c2ccc(C)cc2)cc1 (centres undefined) | 99% (active) | 99% (active) | 99.3% (active) | 99% (active) | 100% (active) | 99.6% (active) | 100% (active) | 100% (active) | 99.5% (active) | 98% (active) | 100% (active) | 99.5% (active) | 99% (active) | 100% (active) | 99.6% (active) | 100% (active) | 100% (active) | 99.5% (active) |
| O=C1C(=O)C(Cl)=C(Cl)C(Cl)=C1Cl | -3% | 97% (active) | 99.3% (active) | 7% | 99% (active) | 99.7% (active) | 1% | 95% (active) | 99.5% (active) | -12% | 98% (active) | 98.5% (active) | -25% | 97% (active) | 99.3% (active) | -7% | 98% (active) | 99.1% (active) |
| CC(=O)c1cccc(NC2C(N)C(NC(=O)N(C)C)(C(C)O)C(C)(O)C2(O)COC(=O)c2c(C)cccc2O)c1 (centres undefined) | 42% | 96% (active) | 93% (active) | 17% | 98% (active) | 94.5% (active) | 44% | 97% (active) | 94.6% (active) | 21% | 96% (active) | 92% (active) | 36% | 98% (active) | 93.8% (active) | 47% | 97% (active) | 93.2% (active) |
| COc1ccc(C(c2ccc(OC)cc2)c2ccccc2C(=O)O)cc1 | -5% | 64% | 37.8% | -14% | 31% | 27.1% | 16% | 48% | 35.1% | 18% | 39% | 35.9% | 20% | 56% | 18.1% | 41% | 73% (active) | 54.9% |
| CC/C(=C(\CC)c1ccc(OCCN2CCOCC2)cc1)c1ccc(OCCN2CCOCC2)cc1 | 47% | 63% | 82.8% (active) | 36% | 62% | 70.5% (active) | 67% | 88% (active) | 89% (active) | 62% | 64% | 83.5% (active) | 59% | 68% | 79.9% (active) | 30% | 72% (active) | 87.8% (active) |
| CSc1nc(C)c(C(=O)CCN2CCOCC2)s1 | -7% | 67% | 99.5% (active) | 11% | 99% (active) | 99.6% (active) | -4% | 75% (active) | 99.6% (active) | -6% | 89% (active) | 93% (active) | -12% | 92% (active) | 47.6% | -5% | 88% (active) | 99.2% (active) |
| CCCCC1C(=S)N(c2ccccc2)N(c2ccccc2)C1=S | 0% | -2% | 24.1% | 2% | -13% | 40.9% | 5% | -14% | 82.8% (active) | 0% | -10% | 8.6% | 3% | -6% | 37% | -7% | 3% | 60.4% |
| CCCCCCCCCCCCCCSC(=NCC)NCC | 99% (active) | 99% (active) | 99.2% (active) | 100% (active) | 100% (active) | 99.5% (active) | 100% (active) | 100% (active) | 99.2% (active) | 99% (active) | 99% (active) | 97.4% (active) | 99% (active) | 99% (active) | 99.3% (active) | 99% (active) | 99% (active) | 99% (active) |
| Cc1cnc(Sc2c([N+](=O)[O-])ncn2C)nc1 | 3% | 8% | 71.8% (active) | 6% | 7% | 98.2% (active) | 3% | 9% | 63.7% | 0% | 7% | 41.5% | 1% | 4% | 99.5% (active) | -1% | 3% | 80.1% (active) |
| CC/C(=C(/CC)c1ccc(O)cc1)c1ccc([O-])cc1.CC/C(=C(/CC)c1ccc(O)cc1)c1ccc([O-])cc1.O=C([CH-]C(=O)c1ccccc1)c1ccccc1.O=C([CH-]C(=O)c1ccccc1)c1ccccc1.[Ti+4] | 64% | 95% (active) | 88.8% (active) | 60% | 97% (active) | 92% (active) | 74% (active) | 98% (active) | 92.8% (active) | 56% | 96% (active) | 91.5% (active) | 78% (active) | 98% (active) | 90.2% (active) | 80% (active) | 93% (active) | 89% (active) |
| O=S(=O)(CCCl)Cc1ccccc1 | -145% | -144% | 5.2% | -45% | -39% | -0.4% | -61% | -37% | 14% | -50% | -50% | 10.7% | -69% | -66% | 10.7% | -144% | -100% | 10.8% |
| Oc1c(Cl)c(Cl)c2ncccc2c1Cl | 14% | 13% | 55.8% | 10% | 13% | -8.8% | 11% | 15% | 49% | 4% | 5% | -26.4% | 5% | 37% | 48.6% | 7% | 12% | 45.5% |
